Growth data for 40 compounds are collected here from PubChem BioAssay (NCI).

This is part of a sample that, as a whole, favours compounds with a hit. Of some 83,000 tested, about 20% had one in any assay.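 A percent growth of 40 corresponds to 60% growth inhibition; 0 means no net growth; -100 means all cells died. Active threshold: below 10.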 Activity calls are given as the source filed them.

In this test the test system is NCI-H226 lung. The test is described as follows: NCI-60 one-dose screen, 48 h (100 = growth as untreated, 0 = no growth, -100 = all killed). The following applies: 10 µM. As to the method:
Growth inhibition of the NCI-H226 human Non-Small Cell Lung tumor cell line is measured as a screen for anti-cancer activity. Cells are grown in 96 well plates and exposed to the test compound for 48 hours. Compounds are tested at a single concentration, which is 10^-5 M for most compounds. The reported endpoint is percent growth (GI% or GIPRCNT), where numbers from 0 - 100% represent growth inhibition, and numbers from -100% - 0 represent cell death. For example, a value of 40 represents 60% growth inhibition. A value of 0 means no net growth occurred over the course of the experiment. A value of -40 indicates 40% of cells at the beginning of the experiment died by the end of the experiment. A value of -100 means all cells are dead at the end of the experiment.
NCI-60 Human Tumor Cell Lines Screen was performed using the standard one-dose NCI protocol, which is described in more detail at https://dtp.cancer.gov/discovery_development/nci-60/default.htm.
Compounds with GIPRCNT values below 10 were considered active. Activity score was based on GIPRCNT using the following formula: […]
Score is 0 for GIPRCNT values of 100 or above, 50 for GIPRCNT values of 0, and 100 for GIPRCNT values of -100.
Take `O=S(=O)(OCCO)c1ccccc1`: the growth is 98.1% (inactive). With `CC(=O)Nc1ccc(S(=O)(=O)N/N=C\c2ccc(Cl)c(Cl)c2)cc1` the figure was 100% (inactive); with `COc1ccc(/C=C(\C#N)c2ccc(OC)cc2)cc1`, 82.7% (inactive). With `COc1ccc(C(=O)C2=CC(=O)C(=O)C2)cc1OC` the figure was 103% (inactive); with `Cn1c2ccccc2c2nn(C(=O)c3ccccc3)c(=O)nc21`, 96.2% (inactive); with `COc1ccc(-n2ncc3c4nc(OC)c(S(=O)(=O)c5ccccc5)cc4ccc32)cc1`, 45.3% (inactive). In the case of `CCCCCCCCCCCC(=O)[O][Sn]([CH2]CCC)([CH2]CCC)[CH2]CCC` it was -66% (active). For `COc1ccc(C(=O)COc2cccc(/C=C3\CSc4ccc(C)cc4C3=O)c2)cc1`, the growth is 77.7% (inactive). `Cc1nn(-c2ccccc2)c2nc3nc4c(c(N)c3c(-c3ccc(Cl)cc3)c12)CCCC4`: the growth is 83.4% (inactive). In the case of `Brc1ccc(Br)nn1` it was -26.8% (active); in that of `COc1ccc(OC)c2ncccc12`, 95.8% (inactive). With `Cc1nc2cc(Nc3nc(Nc4ccc(F)cc4)nc(-c4ccc(Cl)cc4)n3)ccc2n1Cc1ccccc1`, the growth was 86.5% (inactive). In the case of `CCCCNNC(=O)c1ccc(Br)cc1` it was 62.5% (inactive); in that of `C[C@@H](Oc1cc(-c2cnn(C3CC4(CNC4)C3)c2)cnc1N)c1c(Cl)ccc(F)c1Cl`, 65.9% (inactive). With `O=C(Nc1ccc(Cl)c(Cl)c1)NC(CO)(CO)CO`, the growth was 97.5% (inactive).

Turning to `Cc1nc2cc(Nc3nc(NCCN)nc(Nc4ccc(F)cc4)n3)ccc2n1Cc1ccccc1`, the growth was 95.4% (inactive). With `Cc1nc2cc(Nc3nc(Cl)nc(Nc4ccc(F)cc4)n3)ccc2n1Cc1ccccc1`, the growth is 80.5% (inactive). In the case of `COC(=O)CCC(=O)c1ccccc1` it was 115% (inactive). With `COc1cccc(-c2ccc3c(c2)C2CCN(Cc4ccccc4)C3C2)c1` (stereo not given) the figure was 99.2% (inactive); with `c1ccc2c(c1)oc1cc3c(cc12)nnc1cccn13`, 98.5% (inactive); with `O=C(COc1cccc(/C=C2\COc3ccccc3C2=O)c1)c1ccccc1`, 68.7% (inactive). As for `COc1cc(C2=NN(c3ccc(S(N)(=O)=O)cc3)C(c3ccc(Cl)cc3)C2)cc(OC)c1OC` (stereo not given), the growth was 55.6% (inactive).

Take `COc1nc2c(cc1S(=O)(=O)c1ccccc1)CCc1c-2cnn1-c1ccccc1Cl`: the growth was 51.8% (inactive). In the case of `CCCCCCCCCCCCCCNc1nc(CO)ncc1-c1ccc(C(F)(F)F)cc1` it was 101% (inactive). As to `Cc1ccc(N(CSc2ccc(Cl)cc2)CSc2ccc(Cl)cc2)cc1`, the growth is 71.9% (inactive).

As for `OB(O)c1ccccc1`, the growth is 105% (inactive). With `CN1CCN(CCCn2c3c(sc4ncccc43)c(=O)n3nnc(-c4ccccc4)c23)CC1` the figure was 96.2% (inactive); with `NC1=NC(c2ccccc2OS(=O)(=O)c2ccc(Br)cc2)n2c(nc3ccccc32)N1` (stereo not given), 102% (inactive); with `COc1cc(C(F)(F)F)ccc1-c1cc(-c2ccc(F)cc2)n[nH]1`, 81.1% (inactive). With `Cc1ccc(S(=O)(=O)N(c2ccc(Cl)cc2)c2ccc(Br)cc2C(=O)O)cc1` the figure was 97.7% (inactive); with `O/N=C/c1cccs1`, 107% (inactive). Consider `COc1ccc(-c2nc3sccn3c2/C=C/C(=O)c2cc(OC)c(OC)c(OC)c2)cc1OC`, for which the growth is 64.9% (inactive). With `Cc1cc(Cl)c2c(Cl)ccc(Cl)c2n1`, the growth is 110% (inactive).

For `N#CCCN1CCN(CCC#N)C1=S`, the growth was 112% (inactive). In the case of `Cc1nc(NN)c([N+](=O)[O-])c(NN)n1` it was 106% (inactive); in that of `COc1ccc(-c2c3c(N)c4c(nc3nc3c2c(C)nn3-c2ccccc2)CCCCC4)cc1`, 99.4% (inactive). In the case of `Cc1nn(CC(=O)O)c2c1C(=O)CC(C)(C)C2` it was 93.6% (inactive). With `COC1(OC)C2(Cl)C=C(c3ccccc3)C1(Cl)C(Cl)=C2Cl` (stereo not given) the figure was 102% (inactive).

For the compound `CC(C)NCC(O)COc1ccc(CCOCC2CC2)cc1` (stereo not given), the growth is 90.7% (inactive).

As to `COc1ccc(-c2nc(Nc3ccc(F)cc3)nc(Nc3ccc4c(c3)nc(C)n4Cc3ccccc3)n2)cc1`, the growth is 66.6% (inactive).
